Assay outcomes from PubChem.
MT1-MMP txn act = MT1-MMP promoter transcription activation | hit rate 0.16% among 86,000 | HT1080 MT1-MMP promoter luciferase reporter, luminescence, overnight; hits give high values | activation factor at 10 µM;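 active = activation factor of at least 2 for MT1-MMP transcription at 10 µM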
ERa SRC1 pot = enhances coactivator binding to human estrogen receptor alpha; P03372; coactivator binding (% of control), % at 25.6 µM; hit rate 1.3% among 86,000; TR-FRET ERalpha-LBD/SRC-Cy5 coactivator binding, 2 h; 100 = basal binding, no effect; AID 639; in the data active = activity above about 200%;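 also: binding measured in presence of low estradiol as agonist stimulus; 0% = peptide alone without receptor and 100% = receptor with peptide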
ERa coact inh = ER-alpha (human) coactivator binding inhibition; TR-FRET ER-alpha LBD / SRC-1 peptide, estradiol-bound; inhibition, % at 25.6 µM; hit rate 1.7% among 86,000; in the data active = inhibition above about 50%;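 also: 0% = receptor plus peptide control and 100% = peptide only without receptor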
EphB4 ephrin blk = antagonists of human EphB4-ephrin-B2 interaction | inhibition, % at 7 µM | EphB4 LBD / TNYL-RAW-Alexa532 peptide, fluorescence polarization | hit rate 0.15% among 97,000 | P54760 | AID 720;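 active = inhibition above the screen-wide mean inhibition plus 3 SD, cut at about 15% in these data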;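 also: 0% = DMSO wells and 100% = excess unlabeled TNYL-RAW peptide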
ERb SRC1 inh = ER-beta (human) coactivator binding inhibition; Q92731; TR-FRET ER-beta LBD / SRC1-Cy5 peptide binding; receptor agonist-loaded with 1 µM estradiol; inhibition, % at 25.6 µM; hit rate 1.3% among 86,000; AID 633;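 active = compounds whose percent inhibition of the receptor-coactivator binding signal exceeds about 50% in the single-dose screen, limit read from the data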;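 also: 0% = receptor plus peptide wells without compound and 100% = peptide-only wells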
Candida biofilm = kills Candida albicans biofilms; hit rate 0.14% among 85,000; inhibition, % at 6 µM; AID 834; C. albicans biofilm + clotrimazole, Alamar Blue;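 active = inhibition above 20%; inactive = inhibition below 20%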;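 also: preformed 24 hr biofilms exposed to compound for 48 hr; 0% = biofilm without compound and 100% = blank killed by clotrimazole plus chlorhexidine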
Numbers without * were called inactive; / = no result shown; [ ] = remark or other dose. Compounds with a hit are over-represented: about 3.2% of the library has one in this group of screens.

SMILES	MT1-MMP txn act	ERa SRC1 pot	ERa coact inh	EphB4 ephrin blk	ERb SRC1 inh	Candida biofilm
COc1cc(NC(=O)c2cccs2)c(C(=O)OCC(=O)NC(=O)NCc2ccccc2)cc1OC	1.1	344*	39	-1	1	4
Cc1nc(SCC(=O)NCCc2ccccc2)c2oc3ccccc3c2n1	1	264*[fluorescence artefact?]	26	-6	7	5
CCC/C=C(\CCC)C(NC(=O)c1ccco1)c1ccc(C(=O)OC)cc1 (stereo not drawn)	1	/	/	/	/	/
COc1ccc(Cl)cc1N1C(=O)C2CCCN2C1c1ccc(F)cc1 (stereo not drawn)	1.1	97	-6	12	-8	0
Cc1ccc(-c2c3c(=O)n(C)c(=O)n(C)c3c3c(C)cc(C)nn23)cc1	1	139	35	/	5	3
CCC(C)(C)n1nnnc1C(c1cc2cc(OC)ccc2[nH]c1=O)N1CCc2ccccc21 (stereo not drawn)	1.1	94	-1	5	3	6
CCc1nc(SCC(=O)Nc2c(C)nn(C)c2C)c2cnn(-c3ccccc3)c2n1	1.2	93	48	2	16	5
CCOC(=O)c1ccc(CSc2ncn[nH]2)o1	1.2	95	-5	-3	8	-5
COc1ccc2cc3c(N)nn(C(=O)Cc4ccc(Cl)cc4)c3nc2c1	/	77	60*	3	46	8
COc1ccc(Cn2cc3c(-c4ccc(F)cc4)nnc-3c3cc(OC)c(OC)cc32)cc1	/	262*[fluorescence artefact?]	49	-2	34	2
Cc1ccc(S(=O)(=O)N2CCN(S(C)(=O)=O)CC2)cc1	1	95	-8	-2	1	6
COc1ccc(C(=O)Nc2cc(C)c3c(=O)oc4ccccc4c3n2)cc1	/	143	53*[fluorescence artefact?]	2	29	9
COc1ccc(-c2cn3c(C)c(C(=O)Nc4ccncc4)sc3n2)cc1	1.1	345*	-3	5	-2	3
CCCNCC1COc2ccccc2O1 (stereo not drawn)	1.2	49	84*[fluorescence artefact?]	2	80*	-1
O=C(CSc1nc(-c2ccc(F)cc2)cs1)NC(=O)NCc1ccco1	1.1	73	53*	-9	42	5
COc1ccc(NC(=O)Cc2nn(C)c(=O)c3ccccc23)c2ncccc12	1.2	217*	-5	/	17	9
COC(=O)[C@@]1(Cc2ccc(F)cc2)[C@H]2c3cc(C(=O)N(C)C)n(CCc4ccc(O)c(O)c4)c3C[C@H]2CN1C(=O)c1ccccc1	1.1	/	/	/	/	/
Cc1ccc(OCn2c(=O)sc3ccccc32)cc1	1.2	97	-19	2	-16	1
CCc1nnc(NC(=O)CSc2ncnc3c2oc2ccccc23)s1	1.1	238*[fluorescence artefact?]	-18	-5	16	2
O=C(NC1CC2CCC(C1)N2C(=O)NCc1ccccc1)C1CC1 (stereo not drawn)	1.1	105	-4	8	-3	4
C=C(C)Cn1c(C(C)NC(=O)CCC)nc2ccccc21 (stereo not drawn)	1.1	100	0	/	1	0
Cc1cc(C)c2nc(-c3ccccn3)cc(C(=O)NCc3ccco3)c2c1	1	83	66*	-1	63*[fluorescence artefact?]	3
CC1CN(C(=O)Nc2ccc3snnc3c2)c2ccccc21 (stereo not drawn)	1.3	165	-67	/	-32	-1
Cc1cc(C(=O)COc2ccc3ccc(=O)oc3c2)c(C)n1Cc1cccs1	1.2	347*[fluorescence artefact?]	58*[fluorescence artefact?]	/	37	6
N=C1N(/N=C/c2ccccc2)C(=Nc2ccccc2)C(=S)N1c1ccccc1	2*	103	0	-3	-4	-1
SMILES	MT1-MMP txn act	ERa SRC1 pot	ERa coact inh	EphB4 ephrin blk	ERb SRC1 inh	Candida biofilm
O=c1cc(-c2ccco2)oc2c1ccc1ccccc12	1.2	327*	51*[fluorescence artefact?]	-1	52*[fluorescence artefact?]	5
C=CCn1c(SCC(=O)Nc2ccc3c(c2)OCO3)nc2ccccc2c1=O	1	105	-1	8	98*[fluorescence artefact?]	0
Cc1ccc(-c2nnc(SCC(C)C)n2C)cc1	1.7	93	0	2	-8	-2
O=C(Nc1cnn(Cc2ccc(Cl)cc2)c1)c1cnccn1	0.9	95	25	-1	29	6
O=C(Cn1c(=O)n(Cc2ccccc2)c(=O)c2ccccc21)NCc1ccco1	1.2	120	6	3	8	/
CC(C)CNC(=O)c1cc2nc(C3CC3)cc(C(F)(F)F)n2n1	1.3	91	3	-1	14	4
COc1cccc(CC(=O)n2nc(N)c3cc4ccc(OC)cc4nc32)c1	/	/	/	2	/	/
